Results filed as inconclusive are left out. A number with no mark means an inactive call. Calls come from the whole dose curve; as a rule, active = well fitted inhibition curve with a large enough effect; inconclusive = small, poorly fitted or top-dose-only effect; inactive = flat fitted curve, though single readings scatter.
% is set by controls: 0 for no effect and ±100 for the full control effect.

Calcium and integrin-binding protein 1 (Homo sapiens), sequence (Q99828 whole entry, looked up): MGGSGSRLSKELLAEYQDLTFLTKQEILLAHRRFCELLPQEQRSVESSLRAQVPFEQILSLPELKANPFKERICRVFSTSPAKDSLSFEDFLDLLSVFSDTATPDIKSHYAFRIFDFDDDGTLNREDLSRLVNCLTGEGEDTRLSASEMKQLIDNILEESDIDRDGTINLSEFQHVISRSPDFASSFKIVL

This experiment concerns the target Calcium and integrin-binding protein 1 (Homo sapiens) (UniProt Q99828). Briefly: Primary qHTS for Identification of Calcium Integrin Binding Protein 1 (CIB1) Competitor (AID 1508620). Note: top concentration of the series differs between compounds. The settings on record: CIB1-GST / FITC-alphaIIb peptide fluorescence polarization; series mostly up to 114 µM; activity change, negative = inhibition: at the top concentration. The gist of the method:
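Fluorescence polarization competition: GST-tagged CIB1 (1 uM final) preincubated with compound 15 min at room temperature, then FITC-labelled alphaIIb peptide (100 nM final) added. After 15 min at room temperature, polarization read at Ex 480/Em 540.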
Take `O=c1c2ccc(C(F)(F)F)cc2nc2sc(Nc3ccc4c(c3)CCC4)nn12`: the “activity change, negative = inhibition” value is 6.94%.

On to `CCOc1ccccc1-c1nnc2n1N=C(c1cc(OC)cc(OC)c1)CS2`, for which the “activity change, negative = inhibition” value is -1.16%.

Consider `CCOC(=O)c1cccc(NC(=O)Nc2nnc(-c3ccncc3)s2)c1`, for which the “activity change, negative = inhibition” value is 4.82%.

Turning to `COc1cc(O)c(C(CC(=O)N2C[C@H](C)C[C@H](C)C2)c2ccc3c(c2)OCO3)c(OC)c1` (stereo not given in full), the “activity change, negative = inhibition” value is -0.504% [at 228 µM].

Regarding `CC(=O)Nc1sc2c(c1-c1ccc3c(c1)OCO3)CCNC2`, the “activity change, negative = inhibition” value is 1.43%.
